This is a sample that favours compounds with a hit; in the whole collection about 0.92% have one here.
LAP4-GFP MLPCN: modulators of TOR pathway LAP4-GFP in S. cerevisiae; GFP response vs DMSO, % at 10 µM; S. cerevisiae LAP4-GFP multiplex, flow cytometry GFP, 3 h; median GFP as percent of DMSO wells; 320,000 compounds, 0.34% hits; AID 2023;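 active means GFP response vs DMSO above a set limit, about the screen mean plus 3 SD, cut at about 150% in these data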
MEP2-GFP yeast: alters MEP2-GFP fluorescence in TOR pathway yeast screen. 330,000 compounds, 0.51% hits. S. cerevisiae MEP2-GFP strain, flow cytometry GFP, 3 h; 100% = DMSO control level. GFP response vs DMSO, % at 10 µM;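 active means GFP response versus DMSO above a set limit, roughly screen mean plus 3 SD, cut at about 180% in these data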;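 further: median GFP fluorescence of the barcode-gated MEP2-GFP cells per well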
CIT2-GFP yeast: modulators of TOR pathway CIT2-GFP in S. cerevisiae; S. cerevisiae CIT2-GFP strain, flow cytometry, 3 h; 100 means same as DMSO wells; GFP response vs DMSO, % at 10 µM; 320,000 compounds, 0.065% hits; AID 2029;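 active means GFP response relative to DMSO above a set limit, near the screen mean plus 3 SD, cut at about 150% in these data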;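 further: ratio of well median GFP fluorescence to mean of DMSO wells on the plate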
AGP1-GFP MLPCN: alters AGP1-GFP fluorescence in TOR pathway yeast screen; S. cerevisiae AGP1-GFP multiplex flow cytometry, 3 h; GFP as percent of DMSO wells; GFP response vs DMSO, % at 10 µM; 320,000 compounds, 0.02% hits; AID 2066;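 active means GFP response relative to DMSO above a set limit, near screen average plus 3 SD, cut at about 150% in these data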;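 further: median GFP channel fluorescence of the gated AGP1 strain per well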
RPL19A TOR yeast: modulators of TOR pathway RPL19A-GFP in S. cerevisiae; AID 2025; percent response vs DMSO, % at 10 µM; 330,000 compounds, 0.3% hits; S. cerevisiae RPL19A-GFP strain, flow cytometry, 3 h; active compounds read low;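 active means percent response vs DMSO below 50%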;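 further: median channel GFP fluorescence of the barcoded RPL19A-GFP strain; ratio of sample median GFP to plate DMSO average so 100% = DMSO; lower means less RPL19A-GFP as with rapamycin TOR inhibition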
LAP4-GFP pick2: second confirmation of modulators of TOR reporter LAP4-GFP in yeast; shares compounds with LAP4-GFP MLPCN; S. cerevisiae LAP4-GFP strain, flow cytometry GFP, 3 h; GFP response vs DMSO, % at 10 µM; 590 compounds, 20% hits;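 active means GFP signal as percent of the solvent control above about 150%, meaning raised reporter expression, limit read from the data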;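 further: ratio of well median GFP fluorescence to plate DMSO mean so 100% = DMSO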
MEP2-GFP pick2: second confirmation of modulators of TOR reporter MEP2-GFP in yeast; shares compounds with LAP4-GFP MLPCN; S. cerevisiae MEP2-GFP strain, flow cytometry GFP, 3 h; GFP response vs DMSO, % at 10 µM; 590 compounds, 10% hits;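 active means GFP signal above 150% of the solvent control wells, that is a rise of more than half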;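 further: median channel GFP fluorescence of all gated yeast cells per well; ratio of median GFP to plate DMSO average so 100% = DMSO level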
RPL19A-GFP pick2: yeast RPL19A-GFP TOR reporter modulation, second cherry pick; 590 compounds, 3% hits; AID 2623; S. cerevisiae RPL19A-GFP strain, flow cytometry GFP, 3 h; active compounds read low; 100% means same as DMSO wells; shares compounds with LAP4-GFP MLPCN; GFP response vs DMSO, % at 10 µM;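 active means under 65% GFP response relative to DMSO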;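 further: median GFP channel fluorescence per well over the all cells gate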
CIT2 GFP CP2: yeast CIT2-GFP TOR reporter modulation, second cherry pick; shares compounds with LAP4-GFP MLPCN; S. cerevisiae CIT2-GFP strain, flow cytometry GFP, 3 h; DMSO control wells read 100%; GFP response vs DMSO, % at 10 µM; 590 compounds, 8% hits; AID 2624;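 active means GFP response vs DMSO above about 150%, limit read from the data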;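 further: median green fluorescence per well over all gated yeast cells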
AGP1 GFP CP2: yeast AGP1-GFP TOR reporter modulation, second cherry pick. AID 2643. 590 tested, under 10 active. shares compounds with LAP4-GFP MLPCN. percent response vs DMSO, % at 10 µM. S. cerevisiae AGP1-GFP strain, flow cytometry GFP, 3 h;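 active means over 150 percent of DMSO response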;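 further: median GFP channel fluorescence over all cells without mother daughter split; sample median GFP divided by mean DMSO control so 100% equals DMSO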
s288c autofluor: counter-screen for compound autofluorescence in yeast s288c cells. shares compounds with LAP4-GFP MLPCN. 610 tested, under 10 active. fluorescence change (kMESF span) at 33 µM. S. cerevisiae s288c, 520 nm autofluorescence, flow cytometry, 3 h; active compounds read high; zero means same as solvent-only cells. AID 2757;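 active means fluorescence span over the dose series, or activity score, above about 33, limit read from the data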
Yeast autofl DR: yeast s288c autofluorescence artifact in dose response; shares compounds with LAP4-GFP MLPCN; S. cerevisiae s288c parental, compound autofluorescence, flow cytometry, 3 h; fluorescence change (span) at 33 µM; 110 tested, under 10 active; AID 488829;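 active means fluorescence change span, or the activity score built from it, above 25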
TORC1 bypass: stops wildtype yeast growth while TORC1 bypass cells still grow; shares compounds with LAP4-GFP MLPCN; S. cerevisiae BY4741 spot growth rating, 48-72 h; active compounds read low; growth rating (0-3) at 30 µM; 120 tested, under 10 active;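 active means growth rating at most 1 for wild type yeast while the TORC1 bypass strain still grows fully, rated 3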
Active calls of the source: *.

For Cc1ccc(N2C(=O)C(Cl)=C(Nc3c(C)n(C)n(-c4ccccc4)c3=O)C2=O)cc1 the results were LAP4-GFP MLPCN 102, MEP2-GFP yeast 103, CIT2-GFP yeast 95, AGP1-GFP MLPCN 101, RPL19A TOR yeast 104 and s288c autofluor 0.3.
Screening N#Cc1nccnc1S(=O)(=O)c1cccs1 returned LAP4-GFP MLPCN 251*, MEP2-GFP yeast 77, CIT2-GFP yeast 67, AGP1-GFP MLPCN 86, RPL19A TOR yeast 67 and s288c autofluor 0.61.
`O=C(CCc1ccccc1)NNC(=S)NC(=O)c1ccccc1` gave LAP4-GFP MLPCN 243*, MEP2-GFP yeast 121, CIT2-GFP yeast 97, AGP1-GFP MLPCN 95, RPL19A TOR yeast 108, s288c autofluor 0.81, Yeast autofl DR 0.78 and TORC1 bypass 3.
`CNc1nc(N)cc(Oc2cccc(Cl)c2)n1` gave TORC1 bypass 3.
For CCOC(=O)/C=C1\SCC(=O)N1Cc1ccc(Br)cc1 the results were LAP4-GFP MLPCN 88, MEP2-GFP yeast 97, AGP1-GFP MLPCN 92 and RPL19A TOR yeast 96.
`CC1=NN(c2ccccc2)C(=O)C1C(c1ccccc1[N+](=O)[O-])C(C#N)C#N` (configuration not stated) gave Yeast autofl DR 0.42 and TORC1 bypass 3.
Screening CCSc1nnc(NC(=O)Cc2cc(OC)c(OC)c(OC)c2)s1 returned LAP4-GFP MLPCN 108, MEP2-GFP yeast 106, CIT2-GFP yeast 106, AGP1-GFP MLPCN 94 and RPL19A TOR yeast 108.
For CC(Oc1cc2oc(=O)c3c(c2cc1Cl)CCC3)C(=O)NCCN1CCOCC1 (configuration not stated) the results were LAP4-GFP MLPCN 90, MEP2-GFP yeast 142, CIT2-GFP yeast 108, AGP1-GFP MLPCN 24, RPL19A TOR yeast 58, LAP4-GFP pick2 99, MEP2-GFP pick2 106, RPL19A-GFP pick2 101, CIT2 GFP CP2 105, AGP1 GFP CP2 103 and s288c autofluor -0.1.
`CC(=O)Oc1ccc(N2C(=O)C3C4C=CC(CO)(O4)C3C2=O)cc1` (configuration not stated) gave LAP4-GFP MLPCN 130, MEP2-GFP yeast 98, CIT2-GFP yeast 93, AGP1-GFP MLPCN 97 and s288c autofluor 0.2.
`O=c1oc(-c2ccco2)nc2ccccc12` gave LAP4-GFP MLPCN 121, MEP2-GFP yeast 100, CIT2-GFP yeast 93, AGP1-GFP MLPCN 92 and RPL19A TOR yeast 94.
COCCn1c(=N)c(C(=O)NCCc2ccccc2)cc2c(=O)n3cccc(C)c3nc21 was read as LAP4-GFP MLPCN 89, MEP2-GFP yeast 98, CIT2-GFP yeast 94, AGP1-GFP MLPCN 84 and RPL19A TOR yeast 87.
Screening Cc1ccc(/C=N/Nc2ncc(Cl)cc2Cl)s1 returned LAP4-GFP MLPCN 298*, MEP2-GFP yeast 118, CIT2-GFP yeast 91, AGP1-GFP MLPCN 86, RPL19A TOR yeast 81 and s288c autofluor 0.41.
COC(=O)[C@]1(Cc2ccccc2)N[C@H](CN(C)C(=O)Nc2ccc(C(F)(F)F)cc2)[C@@H]2C(=O)N(C)C(=O)[C@@H]21 was read as LAP4-GFP MLPCN 90, MEP2-GFP yeast 94, CIT2-GFP yeast 88, AGP1-GFP MLPCN 85 and RPL19A TOR yeast 89.
Screening COC(=O)c1ccccc1Oc1cc(C(F)(F)F)nc(-c2ccccn2)n1 returned LAP4-GFP MLPCN 105, MEP2-GFP yeast 97, CIT2-GFP yeast 85, AGP1-GFP MLPCN 96 and RPL19A TOR yeast 96.
`Cc1ccc(Nc2ccc(-n3ccnc3)nn2)cc1C` gave LAP4-GFP MLPCN 97, MEP2-GFP yeast 157, CIT2-GFP yeast 80, AGP1-GFP MLPCN 30, RPL19A TOR yeast 53, LAP4-GFP pick2 103, MEP2-GFP pick2 103, RPL19A-GFP pick2 101, CIT2 GFP CP2 100 and AGP1 GFP CP2 97.
`COc1cc(C(=O)NCC(=O)N/N=C/c2ccc(-c3cccc([N+](=O)[O-])c3)o2)cc(OC)c1OC` gave LAP4-GFP MLPCN 93, MEP2-GFP yeast 104, CIT2-GFP yeast 104, AGP1-GFP MLPCN 108 and RPL19A TOR yeast 105.
For NC(=O)C1CCN(C(=O)c2cc(Cl)c3c(c2)OCCO3)CC1 the results were LAP4-GFP MLPCN 183*, MEP2-GFP yeast 95, CIT2-GFP yeast 71, AGP1-GFP MLPCN 99, RPL19A TOR yeast 83, LAP4-GFP pick2 99, MEP2-GFP pick2 98, RPL19A-GFP pick2 101, CIT2 GFP CP2 106 and AGP1 GFP CP2 100.
`CCN1CCN(Cc2c(O)ccc3c2O/C(=C\C=C\c2ccccc2)C3=O)CC1` gave LAP4-GFP MLPCN 153*, MEP2-GFP yeast 108, CIT2-GFP yeast 61, AGP1-GFP MLPCN 68, RPL19A TOR yeast 84, LAP4-GFP pick2 104, MEP2-GFP pick2 103, RPL19A-GFP pick2 100, CIT2 GFP CP2 113 and AGP1 GFP CP2 100.
`CS(=O)(=O)c1sc(C#N)c2c1C(=O)CC(c1ccccc1)C2` (configuration not stated) gave LAP4-GFP MLPCN 209*, MEP2-GFP yeast 99, CIT2-GFP yeast 82, AGP1-GFP MLPCN 95, RPL19A TOR yeast 89 and s288c autofluor 0.92.
`O=C(O)c1cccc(-n2cccc2/C=C\[N+](=O)[O-])c1` gave LAP4-GFP MLPCN 103, MEP2-GFP yeast 98, CIT2-GFP yeast 110, AGP1-GFP MLPCN 102 and RPL19A TOR yeast 96.
